From PubChem BioAssay (NCATS)
Inconclusive results are not listed. A call without a number means that no potency is given here. Calls of active or inactive are those of the source. Calls follow the shape of the dose curve; as a rule, active = well fitted inhibition curve with a large enough effect; inconclusive = small, poorly fitted or top-dose-only effect; inactive = flat fitted curve, though single readings scatter.

Target: Calcium and integrin-binding protein 1 (Homo sapiens) (UniProt Q99828)
Sequence (Q99828 whole entry, looked up): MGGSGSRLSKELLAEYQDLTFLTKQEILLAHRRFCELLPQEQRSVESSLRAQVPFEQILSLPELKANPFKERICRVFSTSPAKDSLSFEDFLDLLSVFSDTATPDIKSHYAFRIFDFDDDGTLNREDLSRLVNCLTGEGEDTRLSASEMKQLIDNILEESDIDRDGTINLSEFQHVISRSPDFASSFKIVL
Assay: Primary qHTS for Identification of Calcium Integrin Binding Protein 1 (CIB1) Competitor (AID 1508620);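 also: GST tagged CIB1 binding a fluorescein labelled alphaIIb integrin peptide tracer; top concentration of the series differs between compounds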
Settings: CIB1-GST / FITC-alphaIIb peptide fluorescence polarization; series mostly up to 114 µM
Method in brief: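 CIB1-GST (1 uM final) and compound incubated 15 min at room temperature before adding FITC-alphaIIb peptide tracer (100 nM final). Competition for binding read by fluorescence polarization (ex 480, em 540) after another 15 min at room temperature.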

SMILES | Potency
CC(=O)Nc1sc2c(c1-c1ccc(C(F)(F)F)cc1)CCNC2 | inactive
CC(=O)Nc1sc2c(c1-c1cc3ccccc3o1)CCNC2 | inactive
Cc1ccnc(NC(=S)N2CCN(c3cccc(N(C)C)c3)CC2)c1 | inactive
CS(=O)(=O)c1ccc(C(=O)OCC(=O)N2CCC(c3ccccc3)CC2)cc1[N+](=O)[O-] | inactive
CC(=O)c1ccccc1-c1ncc(C)c(NCc2ccc(-c3cccnc3)cc2)n1 | inactive
CC(C)(C)OC(=O)Cc1nnc(CNC(=O)c2ccccc2)s1 | inactive
Cc1ccc(OCCn2c(CCNC(=O)/C=C/c3cccc(Br)c3)nc3ccccc32)cc1 | inactive
Cc1ccc2nc3sc(C(=O)NCCCN(C)C)cc3cc2c1 | inactive
O=C(CNC(=O)c1ccccc1)N[C@H](C(=O)Nc1cc(C(F)(F)F)ccc1Cl)c1ccccc1 | inactive
COc1ccc(NC(=O)C(OC(=O)CNC(=O)c2ccccc2)c2ccccc2)cc1F (stereo not given) | inactive
Cc1ccc(CNc2ncnc3cc(-c4ccc5c(c4)OCO5)ccc23)o1 | inactive
CCOc1ccc(COc2ccc(-c3nc4ccccc4[nH]3)cc2)cc1 | inactive
O=C(O)c1ccc2c(c1)C(=O)N([C@@H](C(=O)O)C(c1ccccc1)c1ccccc1)C2=O | inactive
c1ccc(-n2cc(-c3nnc4n3CCCCC4)c3ccccc32)cc1 | inactive
N#Cc1ccccc1-c1csc(N2CCC(C(N)=O)CC2)n1 | inactive
Cc1cnc(-c2ccccc2C2COC2)nc1NCC1CCN(c2cccnc2)CC1 | inactive
CCOC(=O)C1CCN(C(=O)C(C)(C)NC(=O)Nc2ccc([N+](=O)[O-])cc2)CC1 | inactive
COc1ccc(C2C3=C(N=CN(CCN4CCOCC4)C3N)Oc3ccccc32)cc1OC (stereo not given) | inactive
Cc1ccc(NS(=O)(=O)c2cc3c(cc2NCC(C)(C)O)NC(=O)CC3)cc1C | inactive
c1csc(CNc2ccc(N3CCCCC3)cc2)c1 | inactive

SMILES | Potency
Cc1ccc(NS(=O)(=O)c2cc3c(cc2C)OCC(=O)N3)cc1C | inactive
Cc1cc(N2C(=O)c3ccccc3C2=O)no1 | inactive
Cc1ccc(N[S+](=O)([O-])c2cc3c(cc2Cl)NC(=O)CO3)cc1Br | inactive
COc1ccc(NC(=S)N2CCN(c3cccc(C(F)(F)F)c3)CC2)nc1 | inactive
NC(=O)C1CCN(c2nc(-c3ccc(-c4ccccc4)cc3)cs2)CC1 | inactive
O=C(Nc1cc(C(F)(F)F)cc(C(F)(F)F)c1)Nc1nnc(-c2ccncc2)s1 | inactive
O=C1CCCC2=C1C(c1[nH]ncc1Cl)N=C(Nc1nccs1)N2 (stereo not given) | inactive
CC1=C(C(=O)NCc2ccccc2)C(c2ccccc2Br)N=C(Nc2nc3ccccc3o2)N1 (stereo not given) | inactive
O=C(CCC#CCSc1nnc(-c2cccc3ccccc23)o1)c1ccccc1 | inactive
NC(=O)C1CCN(c2ncc(-c3cccc(N4CCOCC4)c3)s2)CC1 | inactive
C=CCNc1oc(-c2cccs2)nc1C#N | inactive
CC(=O)Nc1sc2c(c1-c1ccccc1)CCN(C(=O)OC(C)(C)C)C2 | inactive
CC(=O)N1CCc2cc(S(=O)(=O)Nc3ccc(C)c(C)c3)ccc21 | inactive
O=[S+]([O-])(c1ccc2c(c1)OCCO2)N1CCN([S+](=O)([O-])c2cc(Cl)ccc2F)CC1 | inactive
Cc1ccc(-c2ccc(=O)n(CCNC(C)c3ccco3)n2)cc1 (stereo not given) | inactive
O=C1CCCC2=C1C(c1cccnc1Cl)N=C(Nc1nc3ccccc3o1)N2 (stereo not given) | inactive
O=C1CCc2cc(S(=O)(=O)Nc3ccccn3)ccc2N1 | inactive
Cc1ccc(C(=O)Nc2ccc(N3CCCCC3)cc2)cc1 | inactive
Cc1cc(N[S+](=O)([O-])c2cc3c(cc2Cl)CCC(=O)N3)ccc1Br | inactive
O=C(OCC#CCSc1nnc(-c2cccc3ccccc23)o1)C1CCCC1 | inactive
